The text below walks through data of PubChem BioAssay (NCI).

What all share (test): NCI-60 one-dose screen, 48 h (100 = growth as untreated, 0 = no growth, -100 = all killed)
Conditions in all cases: 10 µM unless noted

Experiment [1] has as its system NCI-H23 lung.
In experiment [2] the test system is NCI-H226 lung.
Experiment [3] has as its system NCI-H322M lung.
The subject of experiment [4] is HOP-62 NSCLC.
The test system of experiment [5] is NCI-H460 lung.
Experiment [6] deals with HOP-92 NSCLC.
Experiment [7] has as its system NCI-H522 lung.
In experiment [8] the test system is A549/ATCC NSCLC.
Experiment [9] relates to 786-0 renal.
Experiment [10] deals with COLO 205 colon.
For experiment [11], the system named is DU-145 prostate.
For experiment [12], the system named is K-562 leukemia.
For experiment [13], the system named is MALME-3M melanoma.
Experiment [14] relates to MDA-MB-231 breast.
In experiment [15] the test system is RXF 393 renal.
For experiment [16], the system named is SF-268 CNS.
In experiment [17] the test system is SF-295 CNS.
The subject of experiment [18] is SF-539 CNS.
Experiment [19] has as its system UACC-257 melanoma.
In experiment [20] the test system is M14 melanoma.

Values joined by “and” are separate entries in the source; they are usually repeats but may differ in a detail not shown here. Equal values may be shown once. This is part of a sample that, as a whole, favours compounds with a hit. Of some 83,000 tested, about 20% had one in any assay.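 48-hour exposure, single concentration, 96-well plates; percent growth endpoint where 0 means no net growth. Active: below 10.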 Active and inactive are the calls of the source.

In the case of `CO[C@H]1[C@H](O[C@@H]2C[C@@H]3C/C=C/C(=O)O[C@@H](CO)C[C@H](O)[C@@H]4C[C@H](C)[C@H](C/C=C\C=C\[C@H](C)C[C@H](C2)O3)O4)O[C@@H](C)[C@H](O)[C@H]1O`, the growth in experiment [1] is 22.5% (inactive); in [2], 37.9% (inactive); in experiment [3], 89.5% (inactive); in [4], 65.8% (inactive); in experiment [5], 54.5% (inactive); in experiment [6] it was 95.2% (inactive). Further, the growth in experiment [7] was 27.2% (inactive); in [8], 47% (inactive); in experiment [9], 78.7% (inactive); in experiment [10], 37.6% (inactive); in experiment [11] it was 52.5% (inactive); in experiment [12], 25.4% (inactive). Moreover, the growth in experiment [13] is 85.5% (inactive); in experiment [14], 92.9% (inactive); in [15], 88% (inactive); in [16], 86.4% (inactive); in experiment [17], 14.1% (inactive); in [18], 70.8% (inactive). Also, the results for the growth in experiment [19] and in experiment [20] were 9.72% (active) and 74.7% (inactive), respectively.
With `CC(=O)Nc1nc2c(s1)C1=CC[C@H]3[C@@H]4CC[C@H](OC(C)=O)[C@@]4(C)CC[C@@H]3[C@@]1(C)CC2`, the growth in experiment [1] was 69.7% (inactive); in [2], 91.7% (inactive); in experiment [3] it was 75.2% (inactive); in experiment [4] it was 55.6% (inactive); in experiment [5], 64.1% (inactive); in experiment [6], 87.2% (inactive). Further, the growth in [7] is 39.3% (inactive); in experiment [8] it was 54% (inactive); in experiment [9], 32% (inactive); in experiment [10] it was 67.3% (inactive); in experiment [11] it was 72.1% (inactive); in experiment [12] it was 35.1% (inactive). Further, the growth in experiment [13] was 66.5% (inactive); in experiment [14], 80.3% (inactive); in [15] it was 7.7% (active); in experiment [16], 58.4% (inactive); in experiment [17], 29.4% (inactive); in experiment [18], 14% (inactive). For the same compound, the growth is 79.2% (inactive) in [19] and 39.7% (inactive) in [20].
Take `O=C1CN2CCC1CC2`: the growth in [1] is 101% (inactive); in experiment [2], 96.8% (inactive); in experiment [3], 99.3% (inactive); in experiment [4], 93.5% (inactive); in experiment [5] it was 115% (inactive); in experiment [6], 106% (inactive). Besides, the growth is 90.3% (inactive) in [7]; 92.7% (inactive) in experiment [8]; 88.9% (inactive) in [9]; 116% (inactive) in experiment [10]; 103% (inactive) in experiment [11]; 93.9% (inactive) in experiment [12]. Also, the growth in experiment [13] is 102% (inactive); in experiment [14] it was 108% (inactive); in experiment [15], 111% (inactive); in [16] it was 99% (inactive); in experiment [17] it was 99.9% (inactive); in [18], 97.8% (inactive). Besides, the growth is 109% (inactive) in experiment [19] and 104% (inactive) in [20].
As to `CCOC(=O)C1C(C=C(C)C)C1(C)C` (stereo not given), the growth in experiment [1] is 101% (inactive); in experiment [2], 107% (inactive); in experiment [3], 140% (inactive); in experiment [4], 98.7% (inactive); in experiment [5] it was 103% (inactive); in experiment [6] it was 84.6% (inactive). Moreover, the growth in experiment [7] was 97.5% (inactive); in [8], 98.9% (inactive); in experiment [9], 105% (inactive); in experiment [10], 109% (inactive); in [11], 108% (inactive); in experiment [12], 155% (inactive). For the same compound, the growth is 140% (inactive) in experiment [13]; 106% (inactive) in [14]; 114% (inactive) in experiment [15]; 101% (inactive) in experiment [16]; 101% (inactive) in experiment [17]; 93.5% (inactive) in experiment [18]. Further, the growth in [19] and in [20] was 106% (inactive) throughout.
For the compound `COc1ccc(/C=C(/C)[N+](=O)[O-])cc1OC`, the growth in experiment [1] was 62.2% (inactive) and 58.1% (inactive); in experiment [2], 88.7% (inactive) and 79.2% (inactive); in experiment [3], 48% (inactive) and 94.5% (inactive); in experiment [4] it was 48.3% (inactive); in experiment [5] it was 34.2% (inactive) and 22.9% (inactive); in experiment [6], -6.58% (active) and -11.5% (active). In addition, the growth in [7] was -88.2% (active) and -73.2% (active); in experiment [8], 53.7% (inactive) and 52.9% (inactive); in experiment [9] it was -53.1% (active) and -23.3% (active); in experiment [10], -69.3% (active) and -76.2% (active); in experiment [11], 22.3% (inactive) and 13.5% (inactive); in experiment [12] it was 7.3% (active) and 5.18% (active). The growth was -22.6% (active) and -51.7% (active) in [13]; 11.3% (inactive) and 28.8% (inactive) in experiment [14]; -91.1% (active) and -95.7% (active) in [15]; 3.01% (active) and 44.6% (inactive) in experiment [16]; 98.6% (inactive) and 104% (inactive) in experiment [17]; 15.1% (inactive) in [18]. The growth in experiment [19] was -88.6% (active) and -67.5% (active); in experiment [20], -52.6% (active) and -61.6% (active).
